Source: publication PMC4336329 (PLoS ONE, 2015)
Hit rate of the full screen: of about 310,000 compounds, about 14,000 (4.5%) showed an effect of 50% or more. The effect is printed as a negative number. What follows is part of a selection rich in strong results, with near analogues and random picks from the rest.

What follows are molecules tested against human ether-à-go-go-related gene (hERG) potassium channel (human, UniProt Q12809) (assay: primary screen, population patch clamp on CHO cells stably expressing hERG; higher = less effect of the substance).
human ether-à-go-go-related gene (hERG) potassium channel, sequence (Q12809 whole entry, looked up): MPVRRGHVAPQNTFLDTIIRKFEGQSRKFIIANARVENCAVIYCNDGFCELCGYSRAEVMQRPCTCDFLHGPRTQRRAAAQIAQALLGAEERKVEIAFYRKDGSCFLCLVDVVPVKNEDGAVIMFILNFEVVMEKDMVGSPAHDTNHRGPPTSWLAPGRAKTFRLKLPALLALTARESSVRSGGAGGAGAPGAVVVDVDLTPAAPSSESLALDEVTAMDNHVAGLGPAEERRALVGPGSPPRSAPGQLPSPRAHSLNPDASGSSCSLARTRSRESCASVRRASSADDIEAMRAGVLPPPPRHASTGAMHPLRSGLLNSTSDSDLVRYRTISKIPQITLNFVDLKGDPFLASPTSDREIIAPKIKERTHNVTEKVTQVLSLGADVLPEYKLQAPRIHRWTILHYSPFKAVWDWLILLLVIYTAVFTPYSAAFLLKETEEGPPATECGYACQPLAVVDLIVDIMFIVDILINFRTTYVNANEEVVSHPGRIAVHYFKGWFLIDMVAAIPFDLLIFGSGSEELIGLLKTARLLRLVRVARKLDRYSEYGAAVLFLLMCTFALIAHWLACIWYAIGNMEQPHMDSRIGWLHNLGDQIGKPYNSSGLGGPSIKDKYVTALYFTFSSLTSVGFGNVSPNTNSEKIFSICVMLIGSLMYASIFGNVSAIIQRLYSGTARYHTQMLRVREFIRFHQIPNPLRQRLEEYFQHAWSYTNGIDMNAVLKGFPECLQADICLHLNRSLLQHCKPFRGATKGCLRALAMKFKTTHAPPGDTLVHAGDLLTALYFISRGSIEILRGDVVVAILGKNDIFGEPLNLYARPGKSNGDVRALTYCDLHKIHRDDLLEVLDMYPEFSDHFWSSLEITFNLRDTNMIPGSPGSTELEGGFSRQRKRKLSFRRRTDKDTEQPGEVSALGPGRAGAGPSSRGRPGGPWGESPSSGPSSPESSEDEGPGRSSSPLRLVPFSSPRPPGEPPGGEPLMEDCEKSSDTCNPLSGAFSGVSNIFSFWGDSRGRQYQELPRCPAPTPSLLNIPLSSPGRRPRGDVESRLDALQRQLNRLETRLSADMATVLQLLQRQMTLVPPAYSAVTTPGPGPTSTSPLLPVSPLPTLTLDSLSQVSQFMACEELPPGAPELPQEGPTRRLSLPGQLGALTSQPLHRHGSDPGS
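Further: peak tail current of the secondary pulse compared with the same well before compound.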

| Compound | hERG current change (%, negative = inhibition) at 10uM [%] |
| --- | --- |
| CCn1c(SCC(=O)Nc2nonc2C)nnc1-c1ccoc1C | -1.18 |
| O=C(O)CN1C(=O)Nc2ccc(Br)cc2C1c1ccccc1 (stereo not drawn) | -3.51 |
| COC(=O)c1cccc(C23CC4(C2)[C@H](CN(Cc2cccnc2)[C@@H]4c2ccccc2)C3c2ccccc2)c1 (stereo partly drawn) | 8.51 |
| Cc1ccc(S(=O)(=O)/C(C#N)=C/c2c(N3CCC(C(N)=O)CC3)nc3c(C)cccn3c2=O)cc1 | -71.4 |
| CCOc1cc(C#N)ccc1OCC(=O)N1CCN(C(=O)c2cccs2)CC1 | -67.7 |
| COc1ccc(CNC(=O)C2(CC3CC(c4ccccc4)=NO3)CCN(C(=O)OC(C)(C)C)CC2)cc1 (stereo not drawn) | -30.5 |
| CC(NCc1ccccc1)C1COc2ccccc2O1 (stereo not drawn) | 2.12 |
| CCc1ccc(CNC(=O)c2ccc(OC3CCN(C(C)=O)CC3)c(OC)c2)nc1 | 8.11 |
| O=C(NC(=C(Cl)Cl)S(=O)(=O)c1ccc(Cl)cc1)c1ccccc1 | 3.23 |
| CN(C)CCCN(C(=O)COc1ccccc1)c1nc2c(F)cccc2s1.Cl | -81.2 |
| CCN(CC)CCN(C(=O)/C=C/c1cccs1)c1nc2ccc(C)cc2s1.Cl | -10.8 |
| O=[N+]([O-])c1ccc(CSC2=NCCS2)cc1 | -15.3 |
| CC(C)(C)c1ccc(OCC(=O)Nc2ccncc2)cc1 | 8.71 |
| C/C(=N\N=c1/sc2ccccc2n1C)c1ccc(N2CCOCC2)cc1 | 18.9 |
| COC(=O)CN1C(=O)COc2ccc(S(=O)(=O)N3CCCCCC3)cc21 | -7.44 |
| Cc1ccc(C2CC(=O)NC(SCCC(C)C)=C2C#N)cc1 (stereo not drawn) | -10.6 |
| O=C(NC(=S)N1CCN(c2ccc([N+](=O)[O-])cc2)CC1)c1ccccc1 | 0.58 |
| O=C(COc1ccc([N+](=O)[O-])cc1)N1CCc2ccccc2C1 | -54.5 |
| Cc1ccc2c(c1)nnn2C1CCN(CC(=O)c2ccc(Cl)cc2)CC1 | -45.9 |
| c1ccc(-c2cccc(-c3ccccc3)n2)cc1 | 18.4 |
| O=C(c1nn(-c2ccccc2)c(=O)c2ccccc12)N1CCN(c2ccccn2)CC1 | -16.5 |
| O=C1CN(C(=O)c2ccccc2[N+](=O)[O-])C(c2ccccc2)c2cc(Br)ccc2N1 (stereo not drawn) | -66.5 |
| CCN(CC)CCOCCOC(=O)C(CC)(CC)c1ccccc1 | -9.35 |

| Compound | hERG current change (%, negative = inhibition) at 10uM [%] |
| --- | --- |
| COc1ccc(CCNC(=O)COc2ccc([N+](=O)[O-])cc2)cc1 | -31.1 |
| CCC(C)(C)n1nnnc1C(c1ccc2ncccc2c1)N1CCCCCC1 (stereo not drawn) | 6.75 |
| Cc1cc(N2CCCc3ccccc32)n2ncnc2n1 | 6.99 |
| Cc1ccc(N2CCN(S(=O)(=O)c3ccc4oc(=O)ccc4c3)CC2)cc1Cl | 3.42 |
| CC(C)(C)Nc1c2ccccc2nc2ccccc12 | -68.2 |
| Cc1ccc(OCCOCCN2CCCCC2)c([N+](=O)[O-])c1.O=C(O)C(=O)O | -37.5 |
| COc1ccc(-c2n[nH]c(=S)n2-c2ccc(C)cc2C)cc1 | 19.5 |
| O=C(NC1CCCCCC1)c1ccc(CS(=O)(=O)Cc2ccc(F)cc2)o1 | 3.52 |
| C/C(=N\Nc1nccnc1Cl)c1ccc([N+](=O)[O-])cc1 | -4.09 |
| C/C=C\C=C/C(=O)Nc1cccc(C2=NOC3(C2)C[C@@H](C(N)=O)N(C(=O)COc2ccc(Cl)cc2)C3)c1 (stereo partly drawn) | -7.47 |
| O=C(NCCC(=O)N1CCCC1)c1ccccc1Cl | 22 |
| CCN(CC)C(=O)Oc1ccc2c(=O)c(-c3ccc(OC)cc3)c(C)oc2c1 | -35.8 |
| Cn1c(=O)cc(OCCCC(=O)Nc2cccnc2)c2ccccc21 | 0.169 |
| O=C(O)/C=C/c1cn(Cc2ccccc2)nc1-c1cccnc1 | 12 |
| COC(=O)Cn1c(=O)c(=O)n(CC(=O)OC)c2ccccc21 | 22.7 |
| CCC(=O)c1ccc(OCC(O)CN2CCN(c3cccc(C(F)(F)F)c3)CC2)cc1 (stereo not drawn) | -55.2 |
| CCCC1(CCC)NC(=O)N(CC(=O)c2cc(C)n(-c3ccc4c(c3)OCO4)c2C)C1=O | 5.65 |
| COc1ccc(F)cc1CN1CCN(c2ncnc3scc(-c4ccccc4)c23)CC1 | -41.6 |
| O=C(CN1C(=O)NC(c2ccccc2)(c2ccccc2)C1=O)NCc1ccccc1 | -31 |
| CSc1ccccc1NC(=O)COC(=O)Cn1cc(C(F)(F)F)ccc1=O | 4.23 |
| Cc1ccc(N2N=C(C(=O)O)CCC2=O)cc1Cl | -45.2 |
| Clc1ccc(N2CCN(Cc3ccco3)CC2)cc1 | -14.2 |
| COc1ccc(C)cc1NC(=O)C(C)N1CCOCC1.Cl (stereo not drawn) | 9.06 |

| Compound | hERG current change (%, negative = inhibition) at 10uM [%] |
| --- | --- |
| CCOC(=O)C1CCN(C(=O)CN(c2ccc3c(c2)OCCO3)S(=O)(=O)c2ccccc2)CC1 | -53.1 |
| CCc1ccc2oc(=O)cc(CN3CCN(Cc4ccccc4)CC3)c2c1 | -46.3 |
| CS(=O)(=O)c1ccc(C(=O)NC2CCCc3ccccc32)cc1 (stereo not drawn) | 20 |
| COC(=O)Cn1cc(/C=C/c2cc[n+](C)cc2)c2ccccc21.[I-] | 5.7 |
| CN1CCN(c2ccc(Cl)cc2NC(=O)/C=C/c2cccc(F)c2)CC1 | -69.9 |
| CCn1nc(NS(=O)(=O)c2ccc([N+](=O)[O-])cc2)c2cc3ccccc3nc21 | 19.3 |
| CCOC(=O)CN1C(=O)C(C)(C)Oc2ccc(C(=O)Nc3ccccc3OC)cc21 | -6.76 |
| CCSc1nnc(NC(=O)CSc2nccn2-c2cc(C)cc(C)c2)s1 | -2.92 |
| COc1ccc(C)cc1N(C(=O)COc1cccc(F)c1)c1nc2ccccc2s1 | -27.2 |
| CCOC(=O)C1CCN(Cc2cccc(Oc3ccc(Cl)cc3)c2)CC1 | 3.3 |
| CCOc1ccccc1/C=N/NC(=O)c1nnn(-c2nonc2N)c1CN1CCC(C)CC1 | 9.08 |
| OC1(c2ccc(F)cc2)CCN(Cc2cccnc2)CC1 | 4.22 |
| CC(=O)Nc1ccc(NC(=O)CSc2nnc3ccc(-c4cccnc4)nn23)cc1 | 19.8 |
| COc1ccc(OCCSc2nc(N)cc(=O)[nH]2)cc1 | -1.77 |
| Cc1cc(C)nc(-n2nc(C)cc2NC(=O)CNC2CCCCC2)n1 | -52.4 |
| O=C(COc1ccc(Cl)cc1)N(Cc1ccccc1)c1ccccn1 | -36 |
| CCOC(=O)C1CCN(C(=O)c2cccc(C(=O)N3CCC(C(=O)OCC)CC3)c2)CC1 | 4.75 |
| CN1CCN(S(=O)(=O)c2ccc3c(c2)C(C)(C)C(=O)N3C)CC1 | 14.3 |
| Cc1cc(C)n2nc(C(=O)N3CCCC(Nc4ccc(F)c(F)c4)C3)cc2n1 (stereo not drawn) | 5.05 |
| COc1ccc(N2CCN(c3cc(C)c4cccc(C)c4n3)CC2)cc1 | 22.7 |
| O=C1Nc2ccc(F)cc2C12Nc1ccccc1-c1nnc(SCc3ccccc3)nc1O2 (stereo not drawn) | -13.2 |
| O=[N+]([O-])c1ccc(-n2nnnc2-c2ccccc2)cc1 | -21.3 |
| COC(=O)c1ccc(C(=O)OC)c(NC(=O)CN2CCN(c3ccc(OC)cc3)CC2)c1 | 11.5 |

| Compound | hERG current change (%, negative = inhibition) at 10uM [%] |
| --- | --- |
| Cc1cccc(N/N=C/c2ccc(C)s2)c1 | 19.7 |
| COc1cc(OC)c2c(C)cc(=O)oc2c1 | 15.4 |
| C/C(=N\N=C1\NC(=O)CC(C(=O)O)S1)c1ccc(F)cc1 (stereo not drawn) | 0.193 |
| COc1ccc(N2CCN(C(=O)CCc3ccc(S(=O)(=O)NC(C)C)cc3)CC2)cc1 | -7.82 |
| CCCCN(CCCC)C(=O)CCS(=O)(=O)c1ccc2c(c1)n(C)c(=O)c(=O)n2C | -69.2 |
| Cc1cc(Nc2ccc(F)cc2C)n2ncnc2n1 | -4.78 |
| CN(C)CCCn1c(N)c(S(=O)(=O)c2ccccc2)c2nc3ccccc3nc21 | -51.1 |
| CN(C)CCNC(=O)c1ccccc1-c1cc2ccccc2c(=O)o1 | -54.6 |
| O=C(CCNC(=O)c1ccc(Br)cc1)Nc1cccc(S(=O)(=O)N2CCCC2)c1 | -32.7 |
| O=C1CC(c2ccc(F)cc2)CC2=C1C=Nc1ccccc1N2 (stereo not drawn) | -72.8 |
| O=c1ccc2cc(S(=O)(=O)N3CCN(c4ccc(Cl)cc4)CC3)ccc2o1 | -52.8 |
| O=C(Cn1cc([N+](=O)[O-])cn1)N1CCN(c2ccccc2)CC1 | 7.25 |
| COc1ccc(N2CCN(CC(O)COC(c3ccccc3)c3ccccc3)CC2)cc1 (stereo not drawn) | -64.9 |
| CC1CCN(c2nc3c(c(=O)[nH]c(=O)n3C)n2CC(C)CSc2nnnn2-c2ccccc2)CC1 (stereo not drawn) | -57.6 |
| O=C(Cc1cccc(F)c1)N1CCCC(CO)(Cc2ccc(F)cc2F)C1 (stereo not drawn) | -9.84 |
| O=C(O)CCC(NS(=O)(=O)c1ccc(N2CCCC2=O)cc1)C(=O)O (stereo not drawn) | -7.11 |
| O=C(c1ccc(Cl)cc1)N1CCC2(CC1)OCCO2 | 13.2 |
| COC(=O)C1=C(N)Oc2cc(C)n(C)c(=O)c2C1c1ccc(Cl)cc1 (stereo not drawn) | 6.7 |
| COc1ccc2oc(=O)c(C(=O)Nc3ccccc3O)cc2c1 | 8.79 |
| N/C(=N\N=C\c1ccco1)SC1CC(=O)N(c2ccccc2)C1=O (stereo not drawn) | 17.1 |
| CCOC(=O)c1ccc(S(=O)(=O)N2CCN(CC(O)COc3cccc(C(C)=O)c3)CC2)cc1.O=C(O)C(=O)O (stereo not drawn) | -6.64 |
